Hit rate of the full screen: of about 16,000 compounds, about 5,100 (32%) were called active. Inconclusive results (about 25%) are left out. Calls follow the shape of the dose curve; as a rule, active = well fitted curve in the direction sought with a large enough effect; inconclusive = small, poorly fitted or top-dose-only effect, or effect the other way; inactive = no such curve, though single readings can be large or run the other way. This is one part of the list.
The compounds below were run against Cytochrome P450 3A4 (Homo sapiens) (UniProt P08684) (assay: Cytochrome panel assay with activity outcomes). Conditions: recombinant CYP, pro-luciferin dealkylation, luminescence, p450-cyp3a4; series mostly up to 57.1 µM.
Sequence of Cytochrome P450 3A4 (Homo sapiens) (P08684 whole entry, looked up): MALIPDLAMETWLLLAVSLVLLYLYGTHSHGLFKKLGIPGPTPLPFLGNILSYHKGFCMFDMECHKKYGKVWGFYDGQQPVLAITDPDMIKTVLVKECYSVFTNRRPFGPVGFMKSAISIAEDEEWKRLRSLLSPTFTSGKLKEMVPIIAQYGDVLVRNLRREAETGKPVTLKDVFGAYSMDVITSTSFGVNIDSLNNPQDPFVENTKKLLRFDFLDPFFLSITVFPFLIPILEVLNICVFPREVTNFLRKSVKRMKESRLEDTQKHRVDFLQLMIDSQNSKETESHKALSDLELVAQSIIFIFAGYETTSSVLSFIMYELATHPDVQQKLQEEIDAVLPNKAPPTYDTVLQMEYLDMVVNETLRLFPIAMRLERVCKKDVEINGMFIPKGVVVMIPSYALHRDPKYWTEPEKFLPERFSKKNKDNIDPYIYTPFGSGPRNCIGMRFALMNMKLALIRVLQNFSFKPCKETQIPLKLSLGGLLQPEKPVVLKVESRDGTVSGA
% is scaled to controls: 0 for no effect and ±100 for the full control effect.

AC50, inactive:
COc1ccc(-n2c(C)n[nH]c2=O)cc1OC
Cn1ncc(Cl)c1C(=O)Nc1cccnc1
CNc1ncnc2c1ncn2[C@@H]1O[C@@H](CO)[C@H](O)[C@@H]1O
COCC(=O)Nc1c(I)c(C(=O)NC[C@@H](O)CO)c(I)c(C(=O)N(C)C[C@@H](O)CO)c1I
COc1ccc(CC(=O)Nc2ccc(-c3nnc(-c4ccccc4)o3)cc2)cc1
Cc1ccc(-c2ccc(=O)n(CC(=O)NCCN(C)C)n2)cc1
O=C(O)CCCCCCCC(=O)O
Cc1cc(C)nc(NC(=O)CCCC(=O)O)c1

AC50, active:
O=C(NCc1ccccc1)C(c1ccc(F)cc1)N(Cc1ccco1)C(=O)c1ccccn1 (stereo unspecified) 2.24 µM
Cc1ccc(C)c(NC(=S)N(CCc2nc3cc(C)c(C)cc3[nH]2)Cc2cccnc2)c1 2.51 µM
COc1cccc(NC(=S)N(CCc2nc3cc(C)c(C)cc3[nH]2)Cc2cccnc2)c1 2.51 µM
N#Cc1c(N)nc2c(c1-c1cccc(O)c1)CCCCCC2 4.47 µM
c1ccc(CNc2ncnc3ccc(-c4ccc5c(c4)OCO5)cc23)cc1 2 µM
O=S(=O)(c1ccccc1)N1CCC2(CCCN(c3ccccc3)C2)CC1 3.98 µM
CCOc1cc(CNCCO)c(Cl)cc1OCC(=O)NCCc1ccccc1 0.794 µM
Cc1[nH]nc(-c2ccc(OCc3cnn(-c4ccccc4)c3)cc2O)c1Oc1ccc(F)cc1 14.1 µM
COc1ccc(CN(C(=O)Cc2cccs2)C(C(=O)NC2CCCC2)c2ccncc2)cc1 (stereo unspecified) 1 µM
O=C1C(SCCO)=C(SCCO)C(=O)c2ccccc21 25.1 µM
CN(C)Cc1cc(C(F)(F)F)ccc1C(O)(c1ccccc1)c1ccccc1 0.794 µM
COC(=O)c1cccc(NC(=O)/C=C/c2cccc([N+](=O)[O-])c2)c1 10 µM
Cc1cccc(Cn2cnc3c(NS(C)(=O)=O)c(C)c(C)cc32)c1 2 µM

activity, negative = inhibition, inactive:
O=c1oc2c(CN3CCOCC3)c(O)ccc2c2ccccc12 -4.65% [at 2.29 µM]
N[C@H](C(=O)O)[C@@H](O)c1cnc[nH]1 -12.3% [at 11.4 µM]
COc1cc(N=C(N)N=C(N)N)c2ncccc2c1 -8.88% [at 11.4 µM]
CC1(C)O[C@H]2[C@@H](c3[nH]nc4c(=O)[nH]c(=O)[nH]c34)OC[C@H]2O1 -0.0029% [at 11.4 µM]
Cc1ccsc1/C=N/Nc1nc(Cl)c(Cl)cc1Cl -21% [at 2.29 µM]

Source: PubChem BioAssay AID1851 (National Center for Advancing Translational Sciences (NCATS), 2009)
